{"source": "PubChem BioAssay (Tox21)", "note": "Where “and” joins values, the source holds several entries; their conditions need not be identical. Identical values can stand only once. A number with no mark means an inactive call. Inconclusive results are not listed. Calls of active or inactive are those of the source. Calls come from the whole dose curve. % is set by controls: 0 for no effect and ±100 for the full control effect.", "data": [{"biological_target": "Acetylcholinesterase (Homo sapiens) (UniProt P22303)", "sequence (P22303 whole entry, looked up)": "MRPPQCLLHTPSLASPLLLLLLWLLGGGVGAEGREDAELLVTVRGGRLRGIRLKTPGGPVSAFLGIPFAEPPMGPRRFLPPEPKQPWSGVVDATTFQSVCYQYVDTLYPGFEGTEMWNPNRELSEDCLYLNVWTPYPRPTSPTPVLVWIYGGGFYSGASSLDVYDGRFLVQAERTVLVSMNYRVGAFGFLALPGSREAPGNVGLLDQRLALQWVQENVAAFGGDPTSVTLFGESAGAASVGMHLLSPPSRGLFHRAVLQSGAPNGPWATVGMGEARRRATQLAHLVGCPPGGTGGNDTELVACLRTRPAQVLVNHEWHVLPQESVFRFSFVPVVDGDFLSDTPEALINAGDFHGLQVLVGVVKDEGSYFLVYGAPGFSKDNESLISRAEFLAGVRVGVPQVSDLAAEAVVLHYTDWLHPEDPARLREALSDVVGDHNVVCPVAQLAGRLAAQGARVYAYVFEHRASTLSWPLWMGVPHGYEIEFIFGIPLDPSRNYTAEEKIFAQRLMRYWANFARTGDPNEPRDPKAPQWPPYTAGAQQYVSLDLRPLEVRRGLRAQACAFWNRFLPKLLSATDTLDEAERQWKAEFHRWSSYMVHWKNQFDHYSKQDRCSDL", "assay": "Acetylcholinesterase (AChE) small molecule antagonists: fluorescence cell-based qHTS assay (AID 1347398); note: nearly all actives have a fitted effect of over 50% in size; note: potency is the fitted concentration of half-maximal effect", "conditions": "SH-SY5Y cells; Potency: AChE activity; outcome: AChE activity; series mostly up to 115 µM; activity change, negative = inhibition: at the top concentration", "method_in_brief": "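Cellular AChE inhibition: SH-SY5Y cells treated with test chemical for 30 min at 37 C, then acetylthiocholine hydrolysis followed over 40 min at room temperature via thiocholine-reactive Thiolite Green fluorescence (490/520 nm).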", "values": [{"smiles": "OC[C@H]1O[C@@H](Oc2ccc(O)cc2)[C@H](O)[C@@H](O)[C@@H]1O", "Potency": "inactive"}, {"smiles": "CCCCCCCCCCCCOC(=O)c1cc(O)c(O)c(O)c1", "Potency": "inactive"}, {"smiles": "CC1=CC(=O)CC(C)(C)C1", "Potency": "inactive"}, {"smiles": "C[C@](N)(Cc1ccc(O)cc1)C(=O)O", "activity change, negative = inhibition": "3.21% [at 10.5 µM]"}, {"smiles": "CCCc1c2oc(C(=O)O)cc(=O)c2cc2c(=O)cc(C(=O)O)n(CC)c12", "activity change, negative = inhibition": "9.92% [at 53.7 µM]"}, {"smiles": "Cc1ccc(O)c(C(C)(C)C)c1", "Potency": "inactive"}, {"smiles": "O=[N+]([O-])c1cc[n+]([O-])cc1", "activity change, negative = inhibition": "2.85%"}, {"smiles": "C/C(=C(/OCCOc1ccc(Cl)cc1)c1ccc(Cl)cc1Cl)n1ccnc1", "activity change, negative = inhibition": "-7.7% [at 53.7 µM]"}, {"smiles": "CCCCCCCCCCCCSC#N", "activity change, negative = inhibition": "1.13%"}, {"smiles": "COC(=O)N[C@H](C(=O)N[C@@H](Cc1ccccc1)[C@@H](O)CN(Cc1ccc(-c2ccccn2)cc1)NC(=O)[C@@H](NC(=O)OC)C(C)(C)C)C(C)(C)C", "activity change, negative = inhibition": "3.33% [at 53.7 µM]"}, {"smiles": "CCC(=O)Nc1ccc(O)cc1", "activity change, negative = inhibition": "27.7% [at 53.7 µM]"}, {"smiles": "CCOC(=O)OC(C)OC1=C(C(=O)Nc2ccccn2)N(C)S(=O)(=O)c2ccccc21", "note": "(stereo not given)", "activity change, negative = inhibition": "9.54% [at 53.7 µM]"}, {"smiles": "OC1CCCc2ccccc21", "note": "(stereo not given)", "activity change, negative = inhibition": "0.533%"}, {"smiles": "CC/C=C\\C#N", "activity change, negative = inhibition": "3.51%"}, {"smiles": "[Cl][Nd]([Cl])[Cl]", "activity change, negative = inhibition": "1.04%"}, {"smiles": "CCCCCCC(=O)O", "Potency": "inactive"}, {"smiles": "C=C(C)C1CC=C(C)C(OC(C)=O)C1", "note": "(stereo not given)", "Potency": "inactive"}, {"smiles": "COCC(=O)Nc1c(I)c(C(=O)NCC(O)CO)c(I)c(C(=O)N(C)CC(O)CO)c1I", "note": "(stereo not given)", "activity change, negative = inhibition": "1.46% [at 53.7 µM]"}, {"smiles": "c1ccc(Sc2ccccc2)cc1", "activity change, negative = inhibition": "3.89%"}, {"smiles": "O=C1CCCCC1C1CCCCC1", "note": "(stereo not given)", "activity change, negative = inhibition": "1.39%"}, {"smiles": "COc1ccc(/C(C)=C/C(=O)O)c(OC)c1", "activity change, negative = inhibition": "7.6% [at 53.7 µM]"}, {"smiles": "CC(C)(C)CC(C)(C)c1ccc(Nc2ccc(C(C)(C)CC(C)(C)C)cc2)cc1", "activity change, negative = inhibition": "-4.09% [at 10.5 µM]"}, {"smiles": "NCCCN1CCN(CCCN)CC1", "activity change, negative = inhibition": "2.8%"}, {"smiles": "CCCC(C)CCC(C)=O", "note": "(stereo not given)", "activity change, negative = inhibition": "5.19%"}, {"smiles": "C=CC(=O)OCC(O)COc1ccccc1", "note": "(stereo not given)", "activity change, negative = inhibition": "-0.543%"}, {"smiles": "CCCC(=O)O", "Potency": "inactive"}, {"smiles": "C/C(Cl)=C/CCl", "activity change, negative = inhibition": "6.28%"}, {"smiles": "CCCCC(=O)OCC(=O)[C@H]1[C@H](C)C[C@H]2[C@@H]3C[C@H](F)C4=CC(=O)C=C[C@]4(C)[C@@]3(F)[C@@H](O)C[C@@]21C", "activity change, negative = inhibition": "4.29% [at 53.7 µM]"}, {"smiles": "Cc1ccc(O)c2ncccc12", "activity change, negative = inhibition": "4.55% [at 53.7 µM]"}, {"smiles": "CCCC/C=C/C=C\\C=O", "activity change, negative = inhibition": "-8.09%"}, {"smiles": "NC(=S)NC(N)=S", "activity change, negative = inhibition": "33.3%"}, {"smiles": "CC(C)OCC1CO1", "note": "(stereo not given)", "activity change, negative = inhibition": "3.76%"}, {"smiles": "OC12N=C(c3ccccc3)SC1Cc1cc(Cl)ccc12", "note": "(stereo not given)", "activity change, negative = inhibition": "-7.56%"}, {"smiles": "O=c1c(O)c(O)c1=O", "activity change, negative = inhibition": "2.03%"}, {"smiles": "O=C1c2ccccc2C(=O)C1c1ccc(Br)cc1", "activity change, negative = inhibition": "9.47% [at 53.7 µM]"}, {"smiles": "CCCCCCCC/C=C\\CCCCCCCCOCCO", "activity change, negative = inhibition": "-8.55%"}, {"smiles": "CCCCC(=O)O[C@]1(C(=O)CO)CC[C@H]2[C@@H]3CCC4=CC(=O)CC[C@]4(C)[C@H]3[C@@H](O)C[C@@]21C", "activity change, negative = inhibition": "-3.94% [at 53.7 µM]"}, {"smiles": "CC(C)=CC1CC(C)CCO1", "note": "(stereo not given)", "activity change, negative = inhibition": "-9.72%"}, {"smiles": "Nc1ccc(N)c(Cl)c1", "Potency": "5.63 µM (active) and 10 µM (active)"}, {"smiles": "CC(C)(C)C(=O)C(Oc1ccc(Cl)cc1)n1ccnc1", "note": "(stereo not given)", "activity change, negative = inhibition": "7.09% [at 53.7 µM]"}]}, {"biological_target": "Acetylcholinesterase (Homo sapiens) (UniProt P22303)", "assay": "Acetylcholinesterase (AChE) small molecule antagonists: enzyme-based qHTS assay with human liver microsomes (AID 1347399); note: nearly all actives have a fitted effect of over 60% in size", "conditions": "Potency: qHTS inhibition; outcome: qHTS inhibition; series mostly up to 115 µM; activity change, negative = inhibition: at the top concentration", "method_in_brief": "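Recombinant human AChE (50 mU/mL in the enzyme mix) and human liver microsomes (0.25 mg/mL final) were preincubated with compound and NADPH (0.25 mg/mL final) for 30 min at 37 C. Acetylthiocholine/DTNB was then added; thiocholine was read colorimetrically after 10 min at room temperature.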", "values": [{"smiles": "OC[C@H]1O[C@@H](Oc2ccc(O)cc2)[C@H](O)[C@@H](O)[C@@H]1O", "Potency": "inactive"}, {"smiles": "CCCCCCCCCCCCOC(=O)c1cc(O)c(O)c(O)c1", "Potency": "inactive"}, {"smiles": "CC1=CC(=O)CC(C)(C)C1", "Potency": "inactive"}, {"smiles": "C[C@](N)(Cc1ccc(O)cc1)C(=O)O", "activity change, negative = inhibition": "-2.1% [at 10.5 µM]"}, {"smiles": "CCCc1c2oc(C(=O)O)cc(=O)c2cc2c(=O)cc(C(=O)O)n(CC)c12", "activity change, negative = inhibition": "-0.973% [at 53 µM]"}, {"smiles": "Cc1ccc(O)c(C(C)(C)C)c1", "Potency": "inactive"}, {"smiles": "O=[N+]([O-])c1cc[n+]([O-])cc1", "activity change, negative = inhibition": "-3.48%"}, {"smiles": "C/C(=C(/OCCOc1ccc(Cl)cc1)c1ccc(Cl)cc1Cl)n1ccnc1", "activity change, negative = inhibition": "2.35% [at 53 µM]"}, {"smiles": "CCCCCCCCCCCCSC#N", "activity change, negative = inhibition": "-2.66%"}, {"smiles": "COC(=O)N[C@H](C(=O)N[C@@H](Cc1ccccc1)[C@@H](O)CN(Cc1ccc(-c2ccccn2)cc1)NC(=O)[C@@H](NC(=O)OC)C(C)(C)C)C(C)(C)C", "activity change, negative = inhibition": "-0.784% [at 53 µM]"}, {"smiles": "CCC(=O)Nc1ccc(O)cc1", "activity change, negative = inhibition": "-0.782% [at 53 µM]"}, {"smiles": "CCOC(=O)OC(C)OC1=C(C(=O)Nc2ccccn2)N(C)S(=O)(=O)c2ccccc21", "note": "(stereo not given)", "activity change, negative = inhibition": "0.241% [at 53 µM]"}, {"smiles": "OC1CCCc2ccccc21", "note": "(stereo not given)", "activity change, negative = inhibition": "-1.02%"}, {"smiles": "CC/C=C\\C#N", "activity change, negative = inhibition": "0.746%"}, {"smiles": "[Cl][Nd]([Cl])[Cl]", "activity change, negative = inhibition": "2.11%"}, {"smiles": "CCCCCCC(=O)O", "Potency": "inactive"}, {"smiles": "C=C(C)C1CC=C(C)C(OC(C)=O)C1", "note": "(stereo not given)", "Potency": "inactive"}, {"smiles": "COCC(=O)Nc1c(I)c(C(=O)NCC(O)CO)c(I)c(C(=O)N(C)CC(O)CO)c1I", "note": "(stereo not given)", "activity change, negative = inhibition": "-0.0869% [at 53 µM]"}, {"smiles": "c1ccc(Sc2ccccc2)cc1", "activity change, negative = inhibition": "-2.36%"}, {"smiles": "O=C1CCCCC1C1CCCCC1", "note": "(stereo not given)", "activity change, negative = inhibition": "0.522%"}, {"smiles": "COc1ccc(/C(C)=C/C(=O)O)c(OC)c1", "activity change, negative = inhibition": "0.729% [at 53 µM]"}, {"smiles": "CC(C)(C)CC(C)(C)c1ccc(Nc2ccc(C(C)(C)CC(C)(C)C)cc2)cc1", "activity change, negative = inhibition": "0.323% [at 10.5 µM]"}, {"smiles": "NCCCN1CCN(CCCN)CC1", "activity change, negative = inhibition": "0.84%"}, {"smiles": "CCCC(C)CCC(C)=O", "note": "(stereo not given)", "activity change, negative = inhibition": "-1.28%"}, {"smiles": "C=CC(=O)OCC(O)COc1ccccc1", "note": "(stereo not given)", "activity change, negative = inhibition": "0.153%"}, {"smiles": "CCCC(=O)O", "Potency": "inactive"}, {"smiles": "C/C(Cl)=C/CCl", "activity change, negative = inhibition": "2.21%"}, {"smiles": "CCCCC(=O)OCC(=O)[C@H]1[C@H](C)C[C@H]2[C@@H]3C[C@H](F)C4=CC(=O)C=C[C@]4(C)[C@@]3(F)[C@@H](O)C[C@@]21C", "activity change, negative = inhibition": "-0.766% [at 53 µM]"}, {"smiles": "Cc1ccc(O)c2ncccc12", "activity change, negative = inhibition": "-0.421% [at 53 µM]"}, {"smiles": "CCCC/C=C/C=C\\C=O", "activity change, negative = inhibition": "-1.07%"}, {"smiles": "NC(=S)NC(N)=S", "activity change, negative = inhibition": "0.917%"}, {"smiles": "CC(C)OCC1CO1", "note": "(stereo not given)", "activity change, negative = inhibition": "-2.24%"}, {"smiles": "OC12N=C(c3ccccc3)SC1Cc1cc(Cl)ccc12", "note": "(stereo not given)", "activity change, negative = inhibition": "4.57%"}, {"smiles": "O=c1c(O)c(O)c1=O", "activity change, negative = inhibition": "0.482%"}, {"smiles": "O=C1c2ccccc2C(=O)C1c1ccc(Br)cc1", "activity change, negative = inhibition": "0.733% [at 53 µM]"}, {"smiles": "CCCCCCCC/C=C\\CCCCCCCCOCCO", "activity change, negative = inhibition": "-2.2%"}, {"smiles": "CCCCC(=O)O[C@]1(C(=O)CO)CC[C@H]2[C@@H]3CCC4=CC(=O)CC[C@]4(C)[C@H]3[C@@H](O)C[C@@]21C", "activity change, negative = inhibition": "2.86% [at 53 µM]"}, {"smiles": "CC(C)=CC1CC(C)CCO1", "note": "(stereo not given)", "activity change, negative = inhibition": "0.716%"}, {"smiles": "Nc1ccc(N)c(Cl)c1", "Potency": "inactive"}, {"smiles": "CC(C)(C)C(=O)C(Oc1ccc(Cl)cc1)n1ccnc1", "note": "(stereo not given)", "activity change, negative = inhibition": "-0.443% [at 53 µM]"}]}]}
